According to paper PMC12136788:
Substitutions are numbered along the chain they refer to. Over roughly 5,800 sequences, “enrichment r” has its median near 0.54; the highest 2% begin near 16. The entries come from a sample that favours the highest values as a whole.

B1: chr7:107760707:107760808:+|3pUTR|ENSG00000105879|unk|total|mutant (ssRNA)
RNA: GGGAGUUCUACAGUCCGACGAUCAAACAUGAAAUAUGCCGUAUGCAGAUAUCAUUUAUCCGACCGUUUGCCGUGUAUACAUUCCGAACAUACUUCUUUUGACAAAGGGUGAUCUGAUUGCUAAUUUACCAUUUUAUUCUGUCACAACAGAGGAUUGAGCAUCA
B2: chr7:107760707:107760808:+|3pUTR|ENSG00000105879|unk|FALSE|unique (ssRNA)
RNA: B1 RNA with C38U, C39A, C59U, C60A, C63U, C64A, C70U, C71A, C83U, C84A
B3: chr1:965281:965395:+|3pUTR|ENSG00000187961|unk|FALSE|unique (ssRNA)
RNA: GGGAGUUCUACAGUCCGACGAUCCCAUCCGUUCACGUCUCUGCAUCCAUUCCUUCAUGUCUUUAUUUAGUUGUUUAUUUAUUUAGUUAUUUAUCUUAUUUAUUGAGGGGUGAGGAGUGCCACGGCUGCCCGUUUACACCUUUACAACAGAGGAUUGAGCAUCA
B4: chr1:162523450:162523604:+|3pUTR|ENSG00000152332|msi1|total|mutant (ssRNA)
RNA: GGGAGUUCUACAGUCCGACGAUCAGACUAAGUUGUGCCAGAUGUAAAUCAACCCCUCUUUCCGUUUACUUCCGACUUUGUAUCCGCUCAUCUUUUUUGCCGUAAAUCUACCGUUUUAAGGUUUCUCAAGAUGUGGCUCUACCUCAACAGAGGAUUGAGCAUCA
B5: chr1:965281:965395:+|3pUTR|ENSG00000187961|unk|total|mutant (ssRNA)
RNA: B3 RNA with U67C, A68C, U83C, A84C
B6: chr1:162523450:162523604:+|3pUTR|ENSG00000152332|msi1|FALSE|unique (ssRNA)
RNA: B4 RNA with C61U, C62A, C71U, C72A, C83U, C84A, C99U, C100A, C110U, C111A
B7: chr11:130144177:130144243:+|3pUTR|ENSG00000084234|msi1_unk|total|mutant (ssRNA)
RNA: GGGAGUUCUACAGUCCGACGAUCAUGAGGGUGUCCGCUGCUGCUUUCCUUCGGAAUCCAGUGCUUCCACAGAGAUCCGCCUGCCGCUUAUAUUUGACAUUCUUCACUGUCUGUUGUUUACCUACCGCCGCUUUUUACCGUUCACAACAGAGGAUUGAGCAUCA
B8: chr17:77216858:77216994:+|3pUTR|ENSG00000129657|unk|FALSE|bound_elsewhere (ssRNA)
RNA: GGGAGUUCUACAGUCCGACGAUCUGUUUCUACCUUUAGUACCUUGCCACUCUUUUAAAACGCUGCUGUCAUUUCCCAUUUCUUAGUACUAAUGAUUCUUUGAUUCUCCCUCUAUUAUGUCUUAAUUCACUUUCCUUCCUAAAUCAACAGAGGAUUGAGCAUCA
B9: chr10:119167843:119167906:-|3pUTR|ENSG00000165672|msi1_unk|FALSE|overlapping (ssRNA)
RNA: GGGAGUUCUACAGUCCGACGAUCUGCAUGAUCCCUCAUCCCUGAAAUUGAGUUUAUGUAGUCAUUUUACUUAUUUUAUUCAUUAGCUAACUUUGUCUAUGUAUAUUUCUAGAUAUUGAUUAGUGUAAUCGAUUAUAAAGGAUACAACAGAGGAUUGAGCAUCA
B10: chr3:62294290:62294391:+|3pUTR|ENSG00000144724|msi1|total|mutant (ssRNA)
RNA: GGGAGUUCUACAGUCCGACGAUCAACCCGUCCUCUAAAAAUUCCCUAUUACUCCUACCGCAAUCUAAUAAAAACUACCUACACCGUUACUGUUUUCUUUCCUUCUUUGCCAAAUGUUUUAUAAUAAAUCUCUUAAUUACAUACCAACAGAGGAUUGAGCAUCA
B11: chr1:229660051:229660152:+|3pUTR|ENSG00000135763|msi1|FALSE|bound_elsewhere (ssRNA)
RNA: GGGAGUUCUACAGUCCGACGAUCCUCAUUCAUAGUCUCAGUUACCCAGAUAACCUCGGUUGUCACCUUGGAGUAUCUUGUUGUAGUCCCUUUACUAUGUGUAUGUAUAUAGAUGUGCAUAUAAAUAUAUAUAGUAGCUAAAUUCAACAGAGGAUUGAGCAUCA
B12: chr3:62294290:62294391:+|3pUTR|ENSG00000144724|msi1|FALSE|unique (ssRNA)
RNA: B10 RNA with C27U, C28A, C57U, C58A, C83U, C84A
B13: chr12:2800410:2800520:+|CDS|ENSG00000004478|unk|total|mutant (ssRNA)
RNA: GGGAGUUCUACAGUCCGACGAUCAAAUACAAGCAAGCUUUACUACAGUAUAAGAAGAUCGUGUCUUGGCUGGAAUAUGAGUCCCGUUUUUCCAAUGAGGAAGCACAGAAAGCACAGGCCCUUCGACUGGCCUCUCACCUCAACCAACAGAGGAUUGAGCAUCA
B14: chr11:46743636:46743700:-|3pUTR|ENSG00000175216|msi1_unk|total|mutant (ssRNA)
RNA: GGGAGUUCUACAGUCCGACGAUCUUGUAAAAUUGUCCUAAUCUUUCCCCGCUUUUUAACCGUUAAUAUCCGAAACUCUUUAACCGUUUUCCUUUCAGUUUGUGAGCUCUUCUCUGUCGCCCUGAAGGGUCACUGUAUUCUGUACAACAGAGGAUUGAGCAUCA
B15: chr2:166409664:166409935:-|three_prime_utr|ENSG00000136546|control|control|control (ssRNA)
RNA: GGGAGUUCUACAGUCCGACGAUCUGUGGUAACAAGCCAAGCUUUUAAUGUCAUUGUUAUGGUUCUUAUAUGUUUCCAAGCAAUAGCCAUGAUGAUAGACACUGAUGUUCAGAGUCUACAAAUGUCCAUUGCUCUCUACUGGAUCAACAGAGGAUUGAGCAUCA
B16: ENSG00000070961:be:win_5601|3pUTR|ENSG00000070961|bound_else_gene|NA|bound_elsewhere_windowed (ssRNA)
RNA: GGGAGUUCUACAGUCCGACGAUCGAGGUAGCAUGAUAUGCUGGAAAGCAUAUUAGACUAGGAGUCAAGACCUGGUUUCUAGUCUUGGUUUUGCCAUUAAUGUGCUGCAUGAUCUUGGGAAAAUCAUUUACCCUAAAUAAGGGUCAACAGAGGAUUGAGCAUCA

molecular target: MSI1 full-length (mouse, UniProt Q61474 1-362); assay: nsRBNS (natural sequence RNA bind-n-seq); RBNS binding buffer (assumed for nsRBNS): 25 mM Tris pH 7.5, 150 mM KCl, 3 mM MgCl2, 0.01% Triton X-100, 500 ug/ml BSA, 20 U/ml SUPERase-In, 4 C; UNK is unkempt and MSI1 is Musashi-1; names of the RNAs are library labels; protein concentration not given here; high values mean tight binding
Sequence (Q61474 whole entry): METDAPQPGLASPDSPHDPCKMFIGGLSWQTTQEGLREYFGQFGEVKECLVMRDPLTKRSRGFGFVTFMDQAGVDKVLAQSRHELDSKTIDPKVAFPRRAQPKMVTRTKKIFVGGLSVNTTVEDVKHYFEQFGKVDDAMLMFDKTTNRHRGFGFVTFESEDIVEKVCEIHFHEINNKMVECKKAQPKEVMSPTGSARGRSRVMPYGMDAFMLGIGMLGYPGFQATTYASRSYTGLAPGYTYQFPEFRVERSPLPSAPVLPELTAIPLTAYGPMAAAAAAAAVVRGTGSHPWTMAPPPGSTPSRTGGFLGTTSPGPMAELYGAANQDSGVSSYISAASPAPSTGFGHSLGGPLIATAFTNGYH

| Binder | binding signal [enrichment R] |
| --- | --- |
| B1 | 0.319 |
| B2 | 56.7 |
| B3 | 64.6 |
| B4 | 0.276 |
| B5 | 8.96 |
| B6 | 19.3 |
| B7 | 0.557 |
| B8 | 6.66 |
| B9 | 1.93 |
| B10 | 8.49 |
| B11 | 3.57 |
| B12 | 32 |
| B13 | 0.381 |
| B14 | 0.866 |
| B15 | 0.263 |
| B16 | 0.263 |
